Screens deposited in PubChem by The Scripps Research Institute Molecular Screening Center.
PAFAH1B3 inh = PAFAH1B3 enzyme inhibitors, primary screen, biochemical, fluorescence polarization, human; 340,000 compounds, 0.28% hits; inhibition, % at 3.39 µM; recombinant PAFAH1B3, FP-rhodamine probe; Platelet-activating factor acetylhydrolase IB subunit alpha1 (Homo sapiens), Q15102; AID 492972, 2010;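 active = inhibition above the screen-wide average of all tested compounds plus 3 SD, cut at about 25% in these data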;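 note: 0% = enzyme with DMSO only and 100% = wells lacking PAFAH1B3 protein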
PME-1 inh = PME-1 inhibitors via competitive probe labeling, primary screen, biochemical, fluorescence polarization, FP-Rh probe, HTS. recombinant PME-1. inhibition, % at 5.9 µM. 320,000 compounds, 0.53% hits. AID 2130, 2009;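 active = inhibition above the campaign mean of all compounds plus 3 SD, cut at about 26% in these data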;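 note: competitive labeling of PME-1 active site by serine hydrolase directed probe; 0% = PME-1 with DMSO and 100% = wells lacking PME-1 enzyme; inhibitors block probe labeling so polarization falls and inhibition rises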
Target sequence (Q9Y570 whole entry, looked up): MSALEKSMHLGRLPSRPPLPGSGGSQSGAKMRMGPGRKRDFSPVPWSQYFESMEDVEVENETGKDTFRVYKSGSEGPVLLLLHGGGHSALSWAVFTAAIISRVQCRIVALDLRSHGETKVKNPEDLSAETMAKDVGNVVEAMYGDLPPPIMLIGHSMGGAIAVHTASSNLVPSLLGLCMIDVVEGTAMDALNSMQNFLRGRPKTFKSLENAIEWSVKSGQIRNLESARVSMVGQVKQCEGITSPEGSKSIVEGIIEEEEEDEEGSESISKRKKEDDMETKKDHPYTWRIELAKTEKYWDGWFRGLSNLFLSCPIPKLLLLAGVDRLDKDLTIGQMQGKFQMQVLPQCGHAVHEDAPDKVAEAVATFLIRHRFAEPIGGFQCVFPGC
Fam108B inh = mouse Fam108B serine hydrolase inhibitors, primary screen, counter-screen for RBBP9 inhibitor project, biochemical, fluorescence polarization; recombinant Fam108B, FP-Rh probe fluorescence polarization; AID 1947, 2009; inhibition, % at 9.51 µM; 300,000 compounds, 0.33% hits;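 active = inhibition above the screen mean inhibition plus 3 SD, computed separately per campaign, cut at about 18% in these data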;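 note: inhibitors lower polarization as less probe binds the enzyme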
PAFAH2 FP inh = PAFAH2 enzyme inhibitors, primary screen, biochemical, fluorescence polarization, human; Platelet-activating factor acetylhydrolase 2, cytoplasmic (Homo sapiens), Q99487; recombinant PAFAH2, FP-rhodamine activity probe; inhibition, % at 3.39 µM; 340,000 compounds, 0.99% hits;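 active = inhibition above the mean over all tested compounds plus 3 SD, cut at about 30% in these data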;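 note: inhibitors block probe labeling of enzyme so polarization drops; 0% = enzyme with DMSO and 100% = wells lacking PAFAH2 protein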
pPAFAH inh = pPAFAH enzyme inhibitors, primary screen, biochemical, fluorescence polarization, human; Platelet-activating factor acetylhydrolase (Homo sapiens), Q13093; recombinant pPAFAH, FP-rhodamine probe fluorescence polarization; inhibition, % at 3.39 µM; 330,000 compounds, 1.5% hits; AID 463082, 2010;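 active = inhibition above the mean inhibition across the screen plus 3 SD, cut at about 25% in these data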;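 note: inhibitors block binding of the rhodamine activity-based probe so polarization drops; 0% = enzyme with DMSO and 100% = wells lacking pPAFAH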
PAFAH1B2 inh = PAFAH1B2 enzyme inhibitors, primary screen, biochemical, fluorescence polarization, human. recombinant PAFAH1B2, FP-rhodamine activity probe. AID 492953, 2010. 340,000 compounds, 1.2% hits. inhibition, % at 3.39 µM;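 active = inhibition above the mean of all tested compounds plus 3 SD, cut at about 24% in these data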;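 note: 0% = enzyme with DMSO and 100% = wells lacking PAFAH1B2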
Target sequence (P68402 whole entry, looked up): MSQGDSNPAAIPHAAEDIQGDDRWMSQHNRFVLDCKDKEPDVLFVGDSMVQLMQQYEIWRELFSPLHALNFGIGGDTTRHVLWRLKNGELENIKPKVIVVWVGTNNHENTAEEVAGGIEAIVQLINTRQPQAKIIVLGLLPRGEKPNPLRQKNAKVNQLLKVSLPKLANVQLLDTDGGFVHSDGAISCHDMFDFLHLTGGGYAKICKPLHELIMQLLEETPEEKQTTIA
* = called active by the depositor; . = not tested or not shown. Sampled rows, rich in hits. Any-hit rate of the full collection: about 2.8%.

SMILES	PAFAH1B3 inh	PME-1 inh	Fam108B inh	PAFAH2 FP inh	pPAFAH inh	PAFAH1B2 inh
Cc1cc(C)c(C#N)c(SCc2nc3ccccc3[nH]2)n1	7	29*	1	11	19	6
O=C(Nc1ccc(Br)cc1)C(c1ccccc1)c1ccccc1	10	8	0	3	-3	-2
CC1CCCC(NC(=O)COC(=O)Cc2ccc(Cl)cc2)C1C (centres undefined)	15	.	.	16	28*	20
COC/C=C/C1=CC2=CC(=O)C(C)(OC(=O)c3cnc4ccccc4n3)C(=O)C2=CN1CCCCO (centres undefined)	2	-1	3	8	7	-5
CCCCCC(=O)Nc1cc(S(=O)(=O)N2CCCCC2)ccc1N1CCCCC1	4	.	.	0	.	2
Cc1ccccc1OCC(=O)OCC(=O)Nc1ncc(Cl)c(C)c1Cl	0	4	.	5	14	0
CC(C)(C)C(=O)CSc1nnc(Nc2ccccc2)s1	5	-2	-3	-1	5	5
[O-][n+]1cccc2c(Br)cc(Br)c(O)c21	21	5	10	13	34*	4
CC(C)(C)c1ccc(N/N=C(\C#N)S(=O)(=O)C(C)(C)C)cc1	12	-1	1	19	33*	14
CCCCc1nnc(NC(=O)CCSc2ccccc2)s1	-8	-6	-1	-7	5	6
CCc1ccc(N2CC(C)Cn3c2nc2c3c(=O)[nH]c(=O)n2C)cc1 (centres undefined)	0	5	1	6	34*	6
COc1ccccc1NS(=O)(=O)c1cc([N+](=O)[O-])ccc1N/N=C/c1c[nH]c2ccccc12	3	11	10	2	12	2
NC(=O)COC(=O)C12CC3CC(CC(O)(C3)C1)C2	5	-5	5	9	4	3
CCC(=O)NC(c1cccs1)c1cc([N+](=O)[O-])c2cccnc2c1O (centres undefined)	0	27*	10	10	23	2
NC(=O)c1ccc(N=Cc2ccc([N+](=O)[O-])s2)cc1	13	2	4	60*	14	8
O=C(c1ccc(CS(=O)Cc2ccc(Cl)cc2)o1)N1CCN(c2cccc(Cl)c2)CC1 (centres undefined)	-4	4	2	6	26*	4
COc1ccc(C2CC(c3cccc(Br)c3)=NN2c2ccc(S(N)(=O)=O)cc2)cc1 (centres undefined)	7	.	.	-3	32*	2
CC(Oc1ccc2c(-c3ccccc3)cc(=O)oc2c1)C(=O)NC(Cc1c[nH]c2ccc(O)cc12)C(=O)O (centres undefined)	7	2	1	-2	15	71*
CCc1ccc(-n2c(C)n[nH]c2=S)cc1	6	-5	-4	8	-3	-2
Cn1c(Cc2ccccc2)nnc1SCc1ccc(C(=O)O)cc1	-1	-5	-3	-9	-6	7
O=C(O)c1cc(NC(=S)NC(=O)C(c2ccccc2)c2ccccc2)ccc1Cl	3	3	-4	4	-3	32*
CC1Nc2ccccc2C(=O)N1NS(C)(=O)=O (centres undefined)	5	-5	3	21	28*	3
CC(NC(=O)C12CC3CC(C)(CC(C)(C3)C1)C2)c1ccncc1 (centres undefined)	9	-2	2	11	7	25*
COc1cc2[nH]c(C(=O)N(C)Cc3ccccc3)cc2c(OC)c1OC	4	-3	4	2	15	6
O=C(Nc1cc(S(=O)(=O)N2CCCCC2)ccc1Cl)c1ccccc1NS(=O)(=O)c1ccc(F)cc1	18	-5	4	2	22	30*
SMILES	PAFAH1B3 inh	PME-1 inh	Fam108B inh	PAFAH2 FP inh	pPAFAH inh	PAFAH1B2 inh
S=c1[nH]nc(-c2ccc(Cl)cc2)n1Cc1ccccc1	6	-6	4	-3	4	37*
COc1ccc(S(=O)(=O)Nc2ccccc2OC)cc1N=Nc1c(O)[nH]c(=S)[nH]c1=O	6	.	.	15	26*	7
Cc1ccc(NC(=O)COC(=O)c2ccc3c(c2)OCO3)c(C)c1	4	3	-2	26	6	6
CC(C)C[C@H](NC(=O)Nc1ccccc1F)C(=O)O	5	-3	-2	3	1	0
Cc1nc(Nc2ccc(F)cc2)nc(Nc2ccc(F)cc2)c1[N+](=O)[O-]	5	-6	-16	-6	3	-1
CC(=O)N1c2ccc(S(=O)(=O)NCCC(=O)NCCc3ccc(Cl)cc3)cc2CC1C (centres undefined)	5	-6	1	-6	10	9
COc1ccc(C(=O)OCC(=O)Nc2ccc(F)c(F)c2)cc1OC	3	-7	-1	82*	30*	-2
O=C1NN(c2ccccc2)C(=O)/C1=C/c1ccc(Sc2ccc(Cl)cc2)o1	5	2	2	13	23	29*
Cc1ccc(N2C(=O)C3C4CC(=O)C(c5ccccc54)C3C2=O)cc1C (centres undefined)	13	6	6	-7	3	0
COc1cc(-c2ccc3oc(-c4cccc(C)c4)c(C#CC4(O)CCCCC4)c3c2)cc(OC)c1OC	-7	.	.	-8	27*	-3
COc1ccc(-c2coc3c(C)c4oc(=O)c(CCC(=O)O)c(C)c4cc23)cc1	5	-18	-10	7	25*	4
Cc1cn(CC(=O)N[C@H](CO)Cc2c[nH]c3ccccc23)c(=O)[nH]c1=O	6	.	.	-4	.	3
COc1cccc(OC)c1C(=O)N1CCN(C(=O)c2ccc(-c3ccccc3)cc2)CC1	-1	11	3	3	15	-5
O=C(COC(=O)c1ccc(Cl)nc1)Nc1ccc2c(c1)OCCO2	2	6	.	5	2	2
CCOC(=O)CC(=O)CSc1nc(N)c(C#N)c(-c2ccc(F)cc2)c1C#N	-6	3	3	4	28*	4
COc1ccc(CN2CC(C(N)=O)Oc3ccccc32)cc1F (centres undefined)	6	2	3	-8	3	-5
CNC(=O)c1ccsc1NC(=O)C1CCN(S(=O)(=O)c2ccc(Cl)s2)CC1	5	9	1	1	4	27*
OCCCNc1cc(-c2ccccc2)nc2cc(-c3ccc(F)cc3)nn12	5	6	2	-10	4	26*
NC(=O)CC(NC(=O)Cc1cccc2ccccc12)c1ccc(NCCCN2CCCC2=O)c([N+](=O)[O-])c1 (centres undefined)	-6	1	-6	8	-1	-3
COc1ccc(NS(=O)(=O)c2cccc(NC(=O)CCC(=O)c3cccs3)c2)cc1	-2	-5	-15	-1	33*	-3
CN(C)c1ccc(C(CNC(=O)Cc2cccc3ccccc23)N(C)C)cc1 (centres undefined)	5	-2	8	0	4	3
O=C(/C(N=Nc1cccc([N+](=O)[O-])c1)=C(/O)c1ccc(Br)cc1)C(F)(F)F	.	17	10	.	7	.
